Experimental data published in PubChem BioAssay AID1851 (National Center for Advancing Translational Sciences (NCATS), 2009).
About 5,100 (32%) of roughly 16,000 compounds were called active. Not shown: some 25% with an inconclusive outcome. Calls follow the shape of the dose curve; as a rule, active = well fitted curve in the direction sought with a large enough effect; inconclusive = small, poorly fitted or top-dose-only effect, or effect the other way; inactive = no such curve, though single readings can be large or run the other way. The list shows a part of the results.

target: Cytochrome P450 3A4 (Homo sapiens) (UniProt P08684); assay: Cytochrome panel assay with activity outcomes; details: recombinant CYP, pro-luciferin dealkylation, luminescence, p450-cyp3a4; series mostly up to 57.1 µM; activity, negative = inhibition: at the top concentration
% is scaled to controls: 0 for no effect and ±100 for the full control effect.

Sequence of Cytochrome P450 3A4 (Homo sapiens) (P08684 whole entry, looked up): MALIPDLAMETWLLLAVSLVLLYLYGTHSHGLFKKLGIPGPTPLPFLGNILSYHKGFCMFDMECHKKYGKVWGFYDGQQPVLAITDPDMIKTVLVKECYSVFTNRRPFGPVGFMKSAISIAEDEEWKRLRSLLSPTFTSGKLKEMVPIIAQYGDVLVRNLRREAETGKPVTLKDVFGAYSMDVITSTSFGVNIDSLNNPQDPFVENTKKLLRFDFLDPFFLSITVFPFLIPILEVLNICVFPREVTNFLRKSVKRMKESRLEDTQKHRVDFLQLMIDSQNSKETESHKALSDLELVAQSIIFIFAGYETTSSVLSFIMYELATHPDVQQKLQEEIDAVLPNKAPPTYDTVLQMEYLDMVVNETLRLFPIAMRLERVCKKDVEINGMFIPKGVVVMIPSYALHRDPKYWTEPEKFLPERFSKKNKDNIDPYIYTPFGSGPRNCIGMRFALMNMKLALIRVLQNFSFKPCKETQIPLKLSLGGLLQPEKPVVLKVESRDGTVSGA

| SMILES | activity, negative = inhibition | AC50 |
| --- | --- | --- |
| Cc1cnc(CNc2ncncc2-c2ccccc2C)cn1 | – | 1 µM (active) |
| CN(C)C(=O)c1ccc(-n2nc(C(F)(F)F)c3c2CCCC3)cc1 | 5.72% [at 2.29 µM] (inactive) | – |
| CN(C)C(=O)c1ccc(-c2ccc3ncnc(NCc4cccs4)c3c2)cc1 | – | 10 µM (active) |
| Cc1cc(C(C)(C)C)cc(CNC2CCCCC2)c1O | -20.7% [at 11.4 µM] (inactive) | – |
| CN1CCN(c2ncc3nc(-c4ccccc4)c(=O)n(Cc4cccs4)c3n2)CC1 | -4.51% (inactive) | – |
| Cc1ccc2nc(-c3ccc(NC(=O)c4ccc(N)cc4)c(S(=O)(=O)O)c3)sc2c1 | -13.7% [at 11.4 µM] (inactive) | – |
| CN(C)c1ccc(-c2ccc3ncnc(NCc4ccccc4)c3c2)cc1 | – | 2.51 µM (active) |
| CC(=O)OC[C@@H]1O[C@H](C/C=N\O[C@@H](C)c2cn([C@H]3COC[C@H]3O)nn2)C=C[C@@H]1OC(C)=O | -11.8% [at 11.4 µM] (inactive) | – |
| O=C(O)CCC(=O)Nc1ccc2ccccc2c1 | -3.97% [at 11.4 µM] (inactive) | – |
| CC(C)=NOC[C@@H](O)COCc1ccco1 | -14.7% [at 11.4 µM] (inactive) | – |
| COCCNC(=O)CCCCCn1c(=S)[nH]c2ccccc2c1=O | – | 8.91 µM (active) |
| COc1ccc(NC(=O)C2c3cc(OC)c(OC)cc3C(=O)N(C)C2c2cccnc2)cc1OC (stereo unspecified) | – | 25.1 µM (active) |
| CSc1nsc(SC)c1NC(=O)OCc1ccccc1 | – | 22.4 µM (active) |
| CCCCCc1nnc(NC(=O)C(=O)OCC)s1 | 1.6% [at 2.29 µM] (inactive) | – |
| Cc1ccccc1-c1cc(NCc2ccccc2)ncn1 | 5.2% (inactive) | – |
| Cc1ncc([N+](=O)[O-])n1CC(C)O (stereo unspecified) | 20.5% (inactive) | – |
| CC(=O)Nc1ccc(S(=O)(=O)N2CCN(c3nc(NC4CCCC4)c4ccccc4n3)CC2)cc1 | – | 3.16 µM (active) |
| Cc1nc2ccccn2c1C(=O)N/N=C/c1ccccc1[N+](=O)[O-] | – | 12.6 µM (active) |
| N[C@H](C(=O)O)[C@@H]1[C@@H](C(=O)O)C1(F)F | – | inactive |
| Nc1ccc(S(=O)(=O)Nc2ccc(Cl)nn2)cc1 | – | inactive |
| CCOCCn1c(CN(Cc2ccccc2)Cc2ccccc2)nc2c1c(=O)[nH]c(=O)n2C | – | 15.8 µM (active) |

| SMILES | activity, negative = inhibition | AC50 |
| --- | --- | --- |
| CCn1c(SCc2ccc(C)cc2)nnc1-c1nn(-c2ccccc2)ccc1=O | – | 8.91 µM (active) |
| Cc1c(NC(=O)CSc2nnnn2C)c(=O)n(-c2ccccc2)n1C | -2.31% [at 2.29 µM] (inactive) | – |
| Cc1ccc(-c2nc3c(=O)n(C)c4ccccc4c3o2)cc1 | – | 7.08 µM (active) |
| Cc1nc(NC(=O)c2ccccc2)sc1-c1csc(Nc2ccc(F)cc2)n1 | – | 10 µM (active) |
| O=C(NC1CCCCC1)C(c1cccs1)N(C(=O)C(F)(F)F)c1ccccc1 (stereo unspecified) | – | 7.08 µM (active) |
| COCCNc1ncnc2ccc(-c3ccc(N(C)C)cc3)cc12 | – | 7.94 µM (active) |
| O=C(Nc1ccccc1)c1cc(-n2cnnc2)ccc1Cl | 14.9% (inactive) | – |
| O=C(CN1C(=O)NC2(CCCC2)C1=O)NCCC1=CCCCC1 | -28.6% (inactive) | – |
| COc1ccc(OC[C@@H](CO)OC)cc1 | -12.9% [at 11.4 µM] (inactive) | – |
| O=C(CCC(=O)c1cccs1)OCC(=O)N1CCN(C(=O)c2ccco2)CC1 | -6.6% [at 2.29 µM] (inactive) | – |
| Cc1nn(C)c(C)c1CNC(=O)c1cnn2c1NC(c1ccccc1)CC2C(F)(F)F (stereo unspecified) | – | 12.6 µM (active) |
| N[C@@](CC(=O)O)(Cc1ccccc1)C(=O)O | -4.69% [at 11.4 µM] (inactive) | – |
| COc1cc(OC)c(C#N)c(S(=O)(=O)Cc2ccccc2)c1 | – | 25.1 µM (active) |
| O=C(COc1ccc(Cl)cc1)N(Cc1ccccc1)c1ccccn1 | – | 22.4 µM (active) |
| Cc1cccc(C)c1NC(=O)C(c1ccc(Cl)cc1Cl)N1CCCCC1 (stereo unspecified) | – | 3.98 µM (active) |
| CCNc1ncc2nc(-c3ccccc3)c(=O)n(C)c2n1 | -26.1% (inactive) | – |
| c1cncc(-c2nccc(NCc3cccs3)n2)c1 | – | 1 µM (active) |
| COc1ccc(/C=C/C(=O)Nc2nc(C)cc(C)n2)cc1OC | 2.05% [at 2.29 µM] (inactive) | – |
| c1ccc(CNc2ncnc3ccc(-c4cccnc4)cc23)cc1 | – | 1.26 µM (active) |
| O=C(CN(Cc1ccccc1)S(=O)(=O)c1ccc2c(c1)OCCO2)N/N=C/c1ccc(F)cc1 | 0.145% [at 2.29 µM] (inactive) | – |
| COc1ccc(C(=O)O/N=C/c2ccc(S(=O)c3ccc(Cl)cc3)nc2)cc1 (stereo unspecified) | 7.76% (inactive) | – |

| SMILES | activity, negative = inhibition | AC50 |
| --- | --- | --- |
| OC1CC2CC[C@H](C1)N2CCCN1c2ccccc2Sc2ccc(Cl)cc21 (stereo partly specified) | -4.29% [at 11.4 µM] (inactive) | – |
| CNC(=S)N1N=C(c2ccc(OC)cc2)CC1c1ccc(N(C)C)cc1 (stereo unspecified) | – | 3.98 µM (active) |
| C[C@]12C=CC(=O)C=C1CC[C@@H]1[C@H]3C[C@@H](O)[C@](O)(C(=O)CO)[C@@]3(C)C[C@H](O)[C@]12F | -2.5% [at 25.6 µM] (inactive) | – |
| C/C(=N\Nc1nnc(C)c(=O)[nH]1)C(=O)O | -10% (inactive) | – |
| C/C(=N\NC(=O)c1ccccc1C)c1ccc(NC(=O)c2cccs2)cc1 | -4.96% [at 2.29 µM] (inactive) | – |
| Cc1ccc(Cl)cc1-n1c(=O)cc(N2CC(C)OC(C)C2)[nH]c1=O (stereo unspecified) | -17% (inactive) | – |
| CCN(CC)C(=O)CSc1nnc(C2CCCCC2)o1 | -27.4% (inactive) | – |
| COc1ccc(S(=O)(=O)n2ccc(-c3cnc(-c4ccccc4)s3)n2)cc1 | – | 3.98 µM (active) |
| COC(=O)[C@H]1C[C@@H]1[C@H](NC(=O)c1cccnc1)c1ccccc1 | – | 5.01 µM (active) |
| O=c1oc2cc(Oc3ccc(C(F)(F)F)cc3[N+](=O)[O-])ccc2c2c1CCCC2 | -23.2% (inactive) | – |
| CCNc1ccc(Br)cc(C(=O)/C=C/c2ccc3c(c2)OCO3)c1=O | – | 17.8 µM (active) |
| COc1ccccc1CNc1cc(-c2cccc(NS(C)(=O)=O)c2)ncn1 | – | 5.01 µM (active) |
| c1ccc(-c2nc(-c3cccs3)[nH]c2-c2ccccc2)cc1 | – | 11.2 µM (active) |
| Cc1cc(CNC(=O)[C@H]2C[C@@H]2[C@H](NP(=O)(c2ccccc2)c2ccccc2)c2ccccc2)nn1C | – | 2.51 µM (active) |
| Nc1ccn([C@H]2O[C@@H](COP(=O)(O)O)[C@@H](O)[C@H]2O)c(=O)n1 | -4.22% [at 11.4 µM] (inactive) | – |
| O=C(O)c1cc2cc(Cl)ccc2oc1=O | -15.1% (inactive) | – |
| CCCCCCCCCCCC1=C(O)C(=O)C=C(O)C1=O | 9.54% (inactive) | – |
| CCc1noc(C)c1C(=O)Nc1nc(-c2cc(C)ccc2C)c(C)s1 | – | 3.55 µM (active) |
| O=c1c(-c2ccccc2)nc2cnc(N3CCNCC3)nc2n1C1CC1 | – | 12.6 µM (active) |
